Laboratory results: PubChem BioAssay AID463117 (University of Pittsburgh Molecular Library Screening Center, 2010)
This is one part of the list. A number with no mark means an inactive call. The source made the active and inactive calls.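 Rule for the calls: active = mean protection from necroptosis of at least 50% over duplicate tests; inactive = mean protection below 50%.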

experiment: inhibitors of zVAD-triggered necroptosis in L929, confirmation, L929 cells, duplicate runs (AID 463117); details: L929 zVAD-induced necroptosis rescue, ATP luminescence, 24 h; at 10 µM; active compounds read high;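 note: 0% = cells with zVAD alone and 100% = vehicle cells without zVAD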

SMILES	activation (protection from necroptosis)
CCn1c(SCC(=O)Nc2nc3ccc(OC)cc3s2)nnc1-c1ccoc1C	1.15%
CCOc1ccc(C(=O)Nc2nccs2)cc1[N+](=O)[O-]	1.6%
CC(=O)Nc1cccc(-c2cnc3ccccc3n2)c1	1.04%
COc1ccc(-c2csc(Nc3ccc(O)cc3)n2)cc1	30.2%
Cc1cc(NC(=O)c2cnn3cccnc23)n(-c2ccccc2)n1	21.5%
OCCCNc1nccc(-c2cc(Nc3cccc(Cl)c3)ncn2)n1	102% (active)
Oc1ccc(-c2onc3ccc(Cl)cc23)cc1	11.4%
COc1ccc(-n2cnc3cc(NCc4ccco4)ccc32)cc1	52.9% (active)
COc1ccc(-n2cnc3cc(C(=O)NC4CCCC4)ccc32)cc1	62% (active)
COc1ccc(Nc2ncc(F)c(N3CCOCC3)n2)cc1	1.91%
CCOC(=O)N1CCN(C(=O)CNC(=O)Cc2ccc(Cl)cc2)CC1	34.3%
Cc1ccccc1NC(=O)CSC1=NCCN1	7.19%
Cc1[nH]c(=O)c(C(=O)/C=C/c2ccccc2)c2c1CCCC2	1.29%
COc1cc(N=Cc2c(O)[nH]c3ccccc23)cc(OC)c1OC	72.9% (active)
Cc1ccc(NC(=O)NC2CCCCC2)cc1S(=O)(=O)N1CCOCC1	2.38%
Cn1ccc(NC(=O)Nc2ccc(Cl)cc2)n1	28.3%
CC(=O)Nc1ccc(NC(=S)NC(=O)/C=C/c2ccccc2)cc1	-0.0785%
COc1ccc(N=Cc2c(O)[nH]c3ccccc23)cc1OC	76% (active)

SMILES	activation (protection from necroptosis)
CC1CCCCC1NC(=O)/C(C#N)=C/C=C/c1ccccc1[N+](=O)[O-] (stereo not given)	4.07%
COc1cc(/C=N/Nc2nc3ccccc3s2)ccc1O	75.3% (active)
COc1ccc2nc(NC(=O)NC3CCCCC3)sc2c1	37.5%
CC(=O)c1cc(C#N)c(SCC(=O)Nc2nccs2)nc1C	0.793%
O=C(CSc1ccc([N+](=O)[O-])cn1)Nc1ccc(N2CCOCC2)c(Cl)c1	3.3%
Cc1ccc(NC(=O)COc2ccc(-n3ccnc3)cc2)cc1Cl	62.3% (active)
CCn1c(SCCC(C)C)nnc1-c1c[nH]c2ccccc12	2.15%
CC1CCCC(C)N1CCCNC(=O)c1cc2c(=O)n(C)c3ccccc3c2n1C (stereo not given)	37.3%
Oc1ccc(/C=N/Nc2ccc(C(F)(F)F)cn2)cc1O	83.8% (active)
Cc1cc(-n2cnc(-c3cn(C)nc3C)n2)no1	27.6%
C[C@@H]1C[C@@H]2O[C@H]2/C=C\C=C\C(=O)Cc2c(Cl)c(O)cc(O)c2C(=O)O1	76.5% (active)
Cc1cccc(NC(=O)Nc2ccc3c(c2)OCO3)n1	-0.556%
CC(=O)c1ccc(S(=O)(=O)N2CCN(C(=O)/C=C/c3ccc4ccccc4n3)CC2)cc1	2.81%
Cc1csc(NC(=O)NC2(C(F)(F)F)Oc3ccccc3O2)n1	1.61%
Cc1ccc(Nc2ccccc2N)cc1	5.52%
O=C(COc1cccc(-n2cnnn2)c1)NCCC1=CCCCC1	36.6%
CCN(CC)S(=O)(=O)c1ccc(NC(=O)c2cccnc2Cl)c(NC(=O)c2cccnc2Cl)c1	2.93%
